We go through 1 sequence from article PMC7862700, “An all-to-all approach to the identification of sequence-specific readers for epigenetic DNA modifications on cytosine”.

Holding throughout (assay): DAPPL (digital affinity profiling via proximity ligation, sequencing); 10 mM Tris-HCl pH 7.5, 50 mM NaCl, 1 mM DTT, 4% glycerol, room temperature, 30 min; GST-TFs on glutathione beads, 16-mer random dsDNA library, 0.1% formaldehyde crosslink after washing; high values mean tight binding
One assay has as its target T1, FEV (Homo sapiens, UniProt Q99581 1-238).
T1 sequence: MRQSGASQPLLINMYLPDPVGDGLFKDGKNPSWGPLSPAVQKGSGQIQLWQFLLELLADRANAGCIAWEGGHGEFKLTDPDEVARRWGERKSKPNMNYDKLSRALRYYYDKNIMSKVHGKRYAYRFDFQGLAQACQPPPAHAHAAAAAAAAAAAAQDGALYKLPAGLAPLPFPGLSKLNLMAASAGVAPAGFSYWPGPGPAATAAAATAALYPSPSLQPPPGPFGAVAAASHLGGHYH
Conditions: protein: recombinant; tags: N-terminal GST; dsDNA, one strand shown. An outline of the steps:
(§1)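 Yeast served to express human transcription factors as GST fusions, which were then captured on glutathione beads and labelled with DNA barcodes. Pooled with a tag-only sample, they were incubated with 200 nmole of a 16-mer random double-stranded DNA library for 30 min at room temperature in Tris/NaCl/DTT/glycerol buffer, washed, crosslinked with 0.1% formaldehyde, ligated by proximity, amplified by PCR and sequenced. Dividing each hexamer's read frequency for a factor by its frequency for the tag-only sample gives the binding signal.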

A further assay has as its target ETV5 (Homo sapiens, UniProt P41161 1-510). Particulars: protein: recombinant; tags: N-terminal GST; dsDNA, one strand shown. A digest of the protocol: as §1
Another assay concerns the target HSF1 (Homo sapiens, UniProt Q00613 1-529). Conditions: protein: recombinant; tags: N-terminal GST; chain copies: 3; dsDNA, one strand shown. A digest of the protocol: as §1
The target in the next assay is T2, SPIC (Homo sapiens, UniProt Q8N5J4 1-248).
T2 sequence: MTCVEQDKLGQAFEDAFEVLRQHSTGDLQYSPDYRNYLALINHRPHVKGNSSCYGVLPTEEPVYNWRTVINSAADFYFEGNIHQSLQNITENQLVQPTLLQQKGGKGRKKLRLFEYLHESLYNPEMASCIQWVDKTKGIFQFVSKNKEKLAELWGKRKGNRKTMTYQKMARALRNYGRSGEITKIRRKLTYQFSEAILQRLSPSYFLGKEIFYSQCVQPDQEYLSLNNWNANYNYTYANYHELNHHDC
Conditions: protein: recombinant; tags: N-terminal GST; dsDNA, one strand shown. A digest of the protocol: as §1

The target in the next assay is ELF4 (Homo sapiens, UniProt Q99607 1-663). Particulars: protein: recombinant; tags: N-terminal GST; dsDNA, one strand shown. An outline of the steps: as §1
A further assay concerns the target T3, ELK4 (Homo sapiens, UniProt P28324-2 1-405).
T3 sequence: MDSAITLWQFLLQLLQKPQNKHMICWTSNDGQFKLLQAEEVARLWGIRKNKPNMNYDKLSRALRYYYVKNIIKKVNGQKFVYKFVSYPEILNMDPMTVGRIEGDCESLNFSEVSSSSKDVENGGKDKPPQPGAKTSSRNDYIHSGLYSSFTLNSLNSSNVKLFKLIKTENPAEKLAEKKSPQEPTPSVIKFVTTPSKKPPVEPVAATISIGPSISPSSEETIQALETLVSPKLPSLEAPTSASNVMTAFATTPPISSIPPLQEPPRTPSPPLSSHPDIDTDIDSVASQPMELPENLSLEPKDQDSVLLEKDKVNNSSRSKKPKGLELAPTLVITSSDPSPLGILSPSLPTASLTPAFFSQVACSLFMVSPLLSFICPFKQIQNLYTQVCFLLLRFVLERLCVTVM
Conditions: protein: recombinant; tags: N-terminal GST; dsDNA, one strand shown. An outline of the steps:
as §1

The target in another assay is T4, ETV2 (Homo sapiens, UniProt O00321 1-342).
T4 sequence: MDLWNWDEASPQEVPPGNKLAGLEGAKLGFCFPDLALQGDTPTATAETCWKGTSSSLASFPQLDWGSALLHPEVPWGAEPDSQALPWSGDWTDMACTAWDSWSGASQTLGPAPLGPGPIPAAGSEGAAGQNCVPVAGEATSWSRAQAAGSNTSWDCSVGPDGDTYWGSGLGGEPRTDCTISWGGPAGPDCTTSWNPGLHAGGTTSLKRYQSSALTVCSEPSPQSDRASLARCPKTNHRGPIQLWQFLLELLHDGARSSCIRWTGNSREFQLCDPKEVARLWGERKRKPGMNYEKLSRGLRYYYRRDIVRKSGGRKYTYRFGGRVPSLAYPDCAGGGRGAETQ
Conditions: protein: recombinant; tags: N-terminal GST; dsDNA, one strand shown. An outline of the steps:
as §1

For the next assay, the target named is T5, ELF3 (Homo sapiens, UniProt P78545 1-371).
T5 sequence: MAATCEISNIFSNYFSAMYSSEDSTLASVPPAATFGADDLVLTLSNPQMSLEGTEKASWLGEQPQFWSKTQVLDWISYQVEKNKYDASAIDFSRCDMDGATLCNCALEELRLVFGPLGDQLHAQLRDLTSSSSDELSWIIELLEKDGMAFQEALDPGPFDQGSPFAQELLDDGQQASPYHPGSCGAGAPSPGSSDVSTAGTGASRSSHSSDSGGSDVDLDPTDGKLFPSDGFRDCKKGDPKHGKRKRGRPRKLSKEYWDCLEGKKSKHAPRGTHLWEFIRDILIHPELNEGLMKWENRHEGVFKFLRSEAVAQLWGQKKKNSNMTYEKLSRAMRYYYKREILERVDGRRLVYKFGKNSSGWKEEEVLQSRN
Particulars: protein: recombinant; tags: N-terminal GST; dsDNA, one strand shown. An outline of the steps:
as §1

For a further assay, the target named is CRX (Homo sapiens, UniProt O43186 1-299). Particulars: protein: recombinant; tags: N-terminal GST; dsDNA, one strand shown. An outline of the steps: as §1
For another assay, the target named is ETV1 (Homo sapiens, UniProt P50549 1-477). Conditions: protein: recombinant; tags: N-terminal GST; dsDNA, one strand shown. An outline of the steps:
as §1

The next assay has as its target T6, ERF (Homo sapiens, UniProt P50548 1-548).
T6 sequence: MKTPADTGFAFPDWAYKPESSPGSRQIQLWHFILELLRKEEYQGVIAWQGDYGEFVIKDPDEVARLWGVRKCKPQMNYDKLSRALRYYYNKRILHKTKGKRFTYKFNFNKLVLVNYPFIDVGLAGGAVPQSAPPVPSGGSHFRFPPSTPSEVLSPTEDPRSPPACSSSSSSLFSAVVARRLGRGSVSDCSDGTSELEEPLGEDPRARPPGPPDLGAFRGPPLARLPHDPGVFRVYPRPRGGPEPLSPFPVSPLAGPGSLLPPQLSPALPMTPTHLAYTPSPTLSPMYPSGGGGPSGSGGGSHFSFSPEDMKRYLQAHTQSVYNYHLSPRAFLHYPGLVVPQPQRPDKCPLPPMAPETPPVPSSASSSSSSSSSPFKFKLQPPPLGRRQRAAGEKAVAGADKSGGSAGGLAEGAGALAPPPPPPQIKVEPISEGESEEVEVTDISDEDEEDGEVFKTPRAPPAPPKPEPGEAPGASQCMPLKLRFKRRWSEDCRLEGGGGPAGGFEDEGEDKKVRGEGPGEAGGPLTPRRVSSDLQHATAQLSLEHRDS
Particulars: protein: recombinant; tags: N-terminal GST; dsDNA, one strand shown. A digest of the protocol: as §1

The next assay has as its target T7, ETV3L (Homo sapiens, UniProt Q6ZN32 1-361).
T7 sequence: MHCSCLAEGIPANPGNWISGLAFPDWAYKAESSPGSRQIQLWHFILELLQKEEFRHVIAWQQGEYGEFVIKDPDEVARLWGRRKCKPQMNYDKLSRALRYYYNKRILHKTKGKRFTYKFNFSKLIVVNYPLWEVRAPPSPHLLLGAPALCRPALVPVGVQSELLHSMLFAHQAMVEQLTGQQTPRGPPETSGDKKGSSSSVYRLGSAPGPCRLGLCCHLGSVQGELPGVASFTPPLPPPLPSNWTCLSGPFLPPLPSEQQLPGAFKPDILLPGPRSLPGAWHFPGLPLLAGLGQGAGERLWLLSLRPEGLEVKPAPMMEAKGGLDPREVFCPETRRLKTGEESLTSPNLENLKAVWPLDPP
Particulars: protein: recombinant; tags: N-terminal GST; dsDNA, one strand shown. A digest of the protocol:
as §1

The target of another assay is T8, ETS2 (Homo sapiens, UniProt P15036 1-469).
T8 sequence: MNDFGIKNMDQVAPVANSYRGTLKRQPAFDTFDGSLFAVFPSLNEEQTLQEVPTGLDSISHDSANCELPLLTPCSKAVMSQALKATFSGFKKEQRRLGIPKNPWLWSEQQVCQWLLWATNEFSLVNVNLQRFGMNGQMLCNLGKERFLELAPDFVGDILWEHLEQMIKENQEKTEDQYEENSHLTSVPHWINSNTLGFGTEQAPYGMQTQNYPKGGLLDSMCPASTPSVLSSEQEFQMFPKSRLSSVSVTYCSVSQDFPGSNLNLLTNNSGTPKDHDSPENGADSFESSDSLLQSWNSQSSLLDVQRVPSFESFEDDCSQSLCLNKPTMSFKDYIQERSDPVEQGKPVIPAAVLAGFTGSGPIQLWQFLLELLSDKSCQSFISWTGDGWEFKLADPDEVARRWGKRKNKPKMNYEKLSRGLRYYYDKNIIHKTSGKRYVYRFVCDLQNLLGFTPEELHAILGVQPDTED
Conditions: protein: recombinant; tags: N-terminal GST; dsDNA, one strand shown. An outline of the steps:
as §1

In the next assay the target is T9, SPDEF (Homo sapiens, UniProt O95238 1-335).
T9 sequence: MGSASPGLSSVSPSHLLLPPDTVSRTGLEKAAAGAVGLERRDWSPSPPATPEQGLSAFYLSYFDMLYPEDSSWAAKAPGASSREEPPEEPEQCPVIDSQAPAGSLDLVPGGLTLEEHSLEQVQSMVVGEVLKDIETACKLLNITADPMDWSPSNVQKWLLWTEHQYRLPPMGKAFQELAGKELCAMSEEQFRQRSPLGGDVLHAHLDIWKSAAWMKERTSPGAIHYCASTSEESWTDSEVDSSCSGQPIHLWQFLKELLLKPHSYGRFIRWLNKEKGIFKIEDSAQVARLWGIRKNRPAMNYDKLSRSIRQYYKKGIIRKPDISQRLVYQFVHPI
Particulars: protein: recombinant; tags: N-terminal GST; dsDNA, one strand shown. An outline of the steps: as §1

A further assay has as its target T10, ETV7 (Homo sapiens, UniProt Q9Y603 1-341).
T10 sequence: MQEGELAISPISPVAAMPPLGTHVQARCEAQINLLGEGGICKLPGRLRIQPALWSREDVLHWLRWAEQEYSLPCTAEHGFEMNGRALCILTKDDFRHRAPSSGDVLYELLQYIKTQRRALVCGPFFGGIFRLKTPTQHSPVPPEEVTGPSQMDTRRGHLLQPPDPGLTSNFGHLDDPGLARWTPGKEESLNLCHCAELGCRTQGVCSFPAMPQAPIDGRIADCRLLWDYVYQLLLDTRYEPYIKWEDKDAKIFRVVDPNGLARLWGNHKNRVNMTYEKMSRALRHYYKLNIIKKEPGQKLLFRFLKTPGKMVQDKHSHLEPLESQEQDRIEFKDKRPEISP
Particulars: protein: recombinant; tags: N-terminal GST; dsDNA, one strand shown. An outline of the steps:
as §1

The next assay addresses T11, ELF5 (Homo sapiens, UniProt Q9UKW6-2 1-255).
T11 sequence: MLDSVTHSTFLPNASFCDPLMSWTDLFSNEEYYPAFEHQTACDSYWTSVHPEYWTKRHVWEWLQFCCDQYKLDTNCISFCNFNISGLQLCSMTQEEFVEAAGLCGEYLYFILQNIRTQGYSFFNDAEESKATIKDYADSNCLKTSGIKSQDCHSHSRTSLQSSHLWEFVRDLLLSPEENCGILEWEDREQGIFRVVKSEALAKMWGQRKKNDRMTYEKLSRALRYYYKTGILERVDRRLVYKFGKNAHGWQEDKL
Particulars: protein: recombinant; tags: N-terminal GST; dsDNA, one strand shown. An outline of the steps: as §1

The target in the next assay is T12, ETV3 (Homo sapiens, UniProt P41162-2 1-143).
T12 sequence: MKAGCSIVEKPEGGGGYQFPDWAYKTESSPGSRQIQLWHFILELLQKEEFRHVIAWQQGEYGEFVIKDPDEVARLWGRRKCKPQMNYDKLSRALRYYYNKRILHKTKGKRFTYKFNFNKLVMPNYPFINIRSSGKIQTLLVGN
Particulars: protein: recombinant; tags: N-terminal GST; dsDNA, one strand shown. An outline of the steps:
as §1

The target in the next assay is ETV6 (Homo sapiens, UniProt P41212 1-452). Particulars: protein: recombinant; tags: N-terminal GST; dsDNA, one strand shown. A digest of the protocol: as §1
ETV6, sequence (P41212 whole entry): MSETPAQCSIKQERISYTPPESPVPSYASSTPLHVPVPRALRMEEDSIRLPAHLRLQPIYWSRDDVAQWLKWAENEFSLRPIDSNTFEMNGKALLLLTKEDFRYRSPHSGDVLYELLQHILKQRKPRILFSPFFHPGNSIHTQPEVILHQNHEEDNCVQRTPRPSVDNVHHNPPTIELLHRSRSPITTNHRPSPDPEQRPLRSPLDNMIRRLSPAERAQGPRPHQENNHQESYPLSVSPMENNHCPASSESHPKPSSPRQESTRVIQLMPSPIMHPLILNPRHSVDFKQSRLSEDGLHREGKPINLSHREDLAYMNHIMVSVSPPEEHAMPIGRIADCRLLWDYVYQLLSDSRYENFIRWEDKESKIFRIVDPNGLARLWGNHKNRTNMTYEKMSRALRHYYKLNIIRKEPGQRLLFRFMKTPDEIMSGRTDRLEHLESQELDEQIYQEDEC

ELF4, sequence (Q99607 whole entry): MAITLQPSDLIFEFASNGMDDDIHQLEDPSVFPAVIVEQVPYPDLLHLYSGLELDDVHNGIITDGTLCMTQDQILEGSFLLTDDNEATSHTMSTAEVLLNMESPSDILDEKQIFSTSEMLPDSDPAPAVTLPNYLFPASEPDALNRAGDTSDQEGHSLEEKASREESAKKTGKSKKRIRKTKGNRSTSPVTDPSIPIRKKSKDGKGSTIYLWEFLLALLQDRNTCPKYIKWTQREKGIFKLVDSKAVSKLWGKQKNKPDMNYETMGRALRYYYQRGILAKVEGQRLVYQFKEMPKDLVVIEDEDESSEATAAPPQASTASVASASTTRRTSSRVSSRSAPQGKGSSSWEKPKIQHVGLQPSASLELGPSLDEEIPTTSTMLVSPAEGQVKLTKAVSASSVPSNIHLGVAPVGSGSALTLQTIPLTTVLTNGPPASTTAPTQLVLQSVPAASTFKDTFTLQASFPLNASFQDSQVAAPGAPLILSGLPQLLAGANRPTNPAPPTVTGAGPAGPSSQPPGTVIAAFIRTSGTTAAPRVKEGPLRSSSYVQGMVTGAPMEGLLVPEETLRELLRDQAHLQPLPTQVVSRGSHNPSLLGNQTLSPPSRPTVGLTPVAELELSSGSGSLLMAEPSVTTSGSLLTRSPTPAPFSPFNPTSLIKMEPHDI
CRX, sequence (O43186 whole entry): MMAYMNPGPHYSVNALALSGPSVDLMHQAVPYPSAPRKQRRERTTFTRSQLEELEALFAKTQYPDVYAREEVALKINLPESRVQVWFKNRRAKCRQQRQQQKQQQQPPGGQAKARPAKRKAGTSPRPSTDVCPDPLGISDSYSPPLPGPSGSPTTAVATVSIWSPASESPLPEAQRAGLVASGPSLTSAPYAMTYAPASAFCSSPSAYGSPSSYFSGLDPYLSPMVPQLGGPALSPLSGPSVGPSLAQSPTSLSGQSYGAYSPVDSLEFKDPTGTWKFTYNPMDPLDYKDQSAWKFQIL
ETV5, sequence (P41161 whole entry): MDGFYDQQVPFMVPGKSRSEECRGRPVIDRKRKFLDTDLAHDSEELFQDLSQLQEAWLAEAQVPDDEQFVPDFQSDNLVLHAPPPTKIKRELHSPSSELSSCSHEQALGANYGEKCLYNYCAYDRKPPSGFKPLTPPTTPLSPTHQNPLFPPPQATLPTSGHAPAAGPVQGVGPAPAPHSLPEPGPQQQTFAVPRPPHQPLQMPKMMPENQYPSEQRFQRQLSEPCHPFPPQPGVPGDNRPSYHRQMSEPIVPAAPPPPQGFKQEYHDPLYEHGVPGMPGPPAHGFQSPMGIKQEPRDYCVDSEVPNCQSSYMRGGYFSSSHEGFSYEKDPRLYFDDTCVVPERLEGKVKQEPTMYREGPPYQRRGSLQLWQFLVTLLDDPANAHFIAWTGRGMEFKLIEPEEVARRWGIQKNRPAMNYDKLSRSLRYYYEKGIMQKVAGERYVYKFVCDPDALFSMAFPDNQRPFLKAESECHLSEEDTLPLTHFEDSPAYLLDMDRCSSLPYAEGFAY
HSF1, sequence (Q00613 whole entry): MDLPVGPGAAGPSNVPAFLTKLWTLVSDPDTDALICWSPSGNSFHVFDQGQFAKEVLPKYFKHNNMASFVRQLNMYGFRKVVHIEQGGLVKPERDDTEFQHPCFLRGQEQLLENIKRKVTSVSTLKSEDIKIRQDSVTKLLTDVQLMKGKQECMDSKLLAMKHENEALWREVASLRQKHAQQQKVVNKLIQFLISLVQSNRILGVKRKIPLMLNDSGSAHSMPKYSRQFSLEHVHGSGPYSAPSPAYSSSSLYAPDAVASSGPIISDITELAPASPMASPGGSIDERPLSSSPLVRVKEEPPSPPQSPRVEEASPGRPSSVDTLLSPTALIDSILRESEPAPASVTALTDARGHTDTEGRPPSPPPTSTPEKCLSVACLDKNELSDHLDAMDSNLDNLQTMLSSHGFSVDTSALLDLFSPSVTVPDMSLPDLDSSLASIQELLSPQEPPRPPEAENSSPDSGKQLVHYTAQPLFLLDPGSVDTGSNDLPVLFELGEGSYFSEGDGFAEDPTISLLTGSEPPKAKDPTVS
ETV1, sequence (P50549 whole entry): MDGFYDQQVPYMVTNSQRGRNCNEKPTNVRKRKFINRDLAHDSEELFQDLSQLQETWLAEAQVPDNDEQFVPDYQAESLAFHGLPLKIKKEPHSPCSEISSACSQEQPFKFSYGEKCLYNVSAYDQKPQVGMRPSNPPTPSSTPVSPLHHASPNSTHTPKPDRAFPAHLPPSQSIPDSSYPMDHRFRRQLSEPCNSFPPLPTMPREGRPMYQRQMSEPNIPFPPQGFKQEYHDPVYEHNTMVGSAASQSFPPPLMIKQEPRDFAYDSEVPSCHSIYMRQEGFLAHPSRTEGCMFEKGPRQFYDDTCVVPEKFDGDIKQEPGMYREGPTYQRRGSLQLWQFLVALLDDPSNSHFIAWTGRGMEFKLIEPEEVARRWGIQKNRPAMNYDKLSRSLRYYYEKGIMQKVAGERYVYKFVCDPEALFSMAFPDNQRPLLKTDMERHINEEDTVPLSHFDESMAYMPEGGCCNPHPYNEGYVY

As to ATTTAA, the binding signal was 1.14 fold enrichment (6-mer frequency, TF over GST control) with FEV; 1.24 fold enrichment (6-mer frequency, TF over GST control) in the assay with ETV5; 1.62 fold enrichment (6-mer frequency, TF over GST control) in the assay with HSF1; 1.22 fold enrichment (6-mer frequency, TF over GST control) with SPIC; 1.13 fold enrichment (6-mer frequency, TF over GST control) with ELF4; 1.18 fold enrichment (6-mer frequency, TF over GST control) with ELK4. The binding signal is 1.17 fold enrichment (6-mer frequency, TF over GST control) with ETV2; 1.11 fold enrichment (6-mer frequency, TF over GST control) with ELF3; 2.38 fold enrichment (6-mer frequency, TF over GST control) with CRX; 1.14 fold enrichment (6-mer frequency, TF over GST control) with ETV1; 1.21 fold enrichment (6-mer frequency, TF over GST control) in the assay with ERF; 1.19 fold enrichment (6-mer frequency, TF over GST control) in the assay with ETV3L. In addition, the binding signal with ETS2 was 1.28 fold enrichment (6-mer frequency, TF over GST control); with SPDEF, 1.24 fold enrichment (6-mer frequency, TF over GST control); in the assay with ETV7, 1.27 fold enrichment (6-mer frequency, TF over GST control); in the assay with ELF5, 1.1 fold enrichment (6-mer frequency, TF over GST control); with ETV3, 1.13 fold enrichment (6-mer frequency, TF over GST control); with ETV6, 1.21 fold enrichment (6-mer frequency, TF over GST control).
